Results published in ChEMBL document CHEMBL1157539, “Thousands of chemical starting points for antimalarial lead identification” (Nature, 2010).

Assays:
Type in all cases: functional
[1] = test system: Plasmodium falciparum; experiment: GSK_TCMDC: Inhibition of Plasmodium falciparum 3D7 in whole red blood cells, using parasite LDH activity as an index of growth. Test compounds present at 2uM
[2] = test system: Plasmodium falciparum; experiment: GSK_TCMDC: Inhibition of Plasmodium falciparum Dd2 in whole red blood cells, using parasite LDH activity as an index of growth. Test compounds present at 2uM
[3] = test system: HepG2; experiment: GSK_TCMDC: Percent inhibition of human HepG2 cell line. Test compounds present at 10uM.

Compound | Inhibition [1] [%] | Inhibition [2] [%] | Inhibition [3] [%]
CCOC(=O)c1ccc(NC(=O)Nc2ccc(-c3cccc(-c4nc5cc(F)ccc5[nH]4)c3)cc2)cc1 | 100 | 100 | 98
CS(=O)(=O)O.O=[N+]([O-])c1ccc(CNCCCCCCNCc2ccc([N+](=O)[O-])c3ccccc23)c2ccccc12 | 100 | 98 | 88
CN(CC(=O)Nc1ccc(F)c(F)c1F)c1ncnc2sc(-c3ccccc3)cc12 | 95 | 34 | 0
Cc1ccc(N2CCc3c(-c4cc5cccnc5nc4C)cc(C)nc32)c(Cl)c1.O=C(O)C(F)(F)F | 96 | 90 | 0
COc1ccc(Nc2nccc(N3CCC(NC(=O)Nc4cccc(OC)c4)C3)n2)cc1 (stereo not drawn) | 99 | 48 | 23
O=C(c1cc2cccc([N+](=O)[O-])c2[nH]1)N1CCC(CCN2CCC(c3c[nH]c4ccccc34)CC2)CC1 | 89 | 24 | 45
CC(O)C1CCCCN1C(=O)c1cccc(-c2ccc(-c3nc4cc(C(F)(F)F)ccc4[nH]3)cc2)c1 (stereo not drawn) | 100 | 100 | 33
Cc1ccc(C(=O)Nc2ccc(Nc3ccnc4cc(-c5ccccn5)ccc34)cc2O)cc1.Cl | 100 | 100 | 100
O=C(N[C@@H](CC1CCCCC1)C(=O)NC1CCCc2ccccc21)c1ccc(O)c(-c2cccc(C(F)(F)F)c2)c1 (stereo partly drawn) | 100 | 99 | 0
Cc1cc(N2CCCC2)nc(Nc2ccc(NC(=O)c3ccc(Br)o3)cc2)n1 | 99 | 57 | 17
Cc1ccc2sc(N3CCN(C(=O)c4ccc([N+](=O)[O-])o4)CC3)nc2c1C | 90 | 86 | 0
COCCNC(=O)c1ccc(OC2CCN(Cc3ccc(F)c(F)c3)CC2)c(Cl)c1 | 88 | 73 | 8
CN1CCN(c2ccnc3ccc(NC(=O)Nc4cccc5c(Br)cccc45)cc23)CC1.Cl | 100 | 96 | 7
CC(C)S(=O)(=O)N1CCN(Cc2ccc3c(c2)nc(NC(=O)c2ccsc2)n3C[C@H](O)c2ccccc2)CC1 | 91 | 72 | 56
c1csc(-c2ccc3c(c2)CC(NCc2c[nH]c4cnccc24)C3)c1 (stereo not drawn) | 100 | 34 | 9
Cc1ccc(O)c(C(=O)c2cc(C(=O)Nc3ccccc3C)c(=O)n(-c3ccccc3C)c2)c1 | 98 | 81 | 0
Cc1c(CNCCCNc2nc3ccccc3[nH]2)sc(C(F)F)c1Br.Cl | 100 | 5 | 9
CCC[C@@H]([C@@H](CC1CCCCC1)C(=O)N[C@@H](CCCCNS(C)(=O)=O)C(=O)Nc1nccs1)N(O)C=O | 100 | 74 | 0
COc1ccc2nccc([C@@H](O)CN3CCC(NCc4cc5cccc6c5n(c4=O)CCC6)CC3)c2c1.O=C(O)C(=O)O | 98 | 97 | 33
Fc1ccc2[nH]c(-c3ccc(-c4ccc(CNCCc5ccncc5)cc4)cc3)nc2c1.O=C(O)C(F)(F)F | 100 | 97 | 23
Cc1cccc2nc(-c3cccc(-c4ccc(CN5CCN(CCO)CC5)cc4)c3)[nH]c12.O=C(O)C(F)(F)F | 100 | 63 | 12

Compound | Inhibition [1] [%] | Inhibition [2] [%] | Inhibition [3] [%]
O=c1cc(NCCC(CNCc2cc3ccccc3o2)NCc2cc(Br)cc(Br)c2)[nH]c2ccccc12 (stereo not drawn) | 100 | 94 | 6
CCc1cc2c(=O)c(-c3nc(C)cs3)c(N)oc2c(CN2CCCCC2)c1O | 99 | 97 | 0
Cc1ccc(C(O)CNc2ccnc(Nc3cccc(-c4csc(C)n4)c3)n2)cc1 (stereo not drawn) | 92 | 31 | 17
COc1cc(C(=O)N2CCOC(CCN3CCC(c4ccc(Cl)cc4)CC3)(c3ccc(Cl)c(Cl)c3)C2)cc(OC)c1OC (stereo not drawn) | 91 | 80 | 44
COc1cccc(NC(=O)Nc2cc(C)nc3ccccc23)c1 | 100 | 48 | 2
c1ccc(CNc2nc(NCCN3CCCCC3)nc3ccccc23)cc1 | 87 | 8 | 19
Cn1nc(C(F)(F)F)c(-c2ccc(F)cc2)c1NC(=O)Nc1ccc(F)cc1 | 100 | 99 | 5
COc1ccc(CNC(=O)Nc2cc3cc(-c4ccc(CN5CCCC5)cc4)ccc3n3c(C)nnc23)cc1 | 100 | 100 | 100
COc1ccc2ccccc2c1CNCCCCCCNCc1c(OC)ccc2ccccc12.Cl | 100 | 35 | 99
CC(=O)Nc1ccc(C(=O)Nc2ccc(-c3cccc(-c4nc5cccc(C)c5[nH]4)c3)cc2)cn1 | 99 | 74 | 36
CCN1CCN(c2cc(C)c3cc(NC(=O)c4cccc(C(F)(F)F)c4)ccc3n2)CC1 | 100 | 85 | 24
Cc1ccc(/C=C/C(=O)NC2CCC(N3CCC(c4ccccc4C)CC3)CC2)cc1F (stereo not drawn) | 96 | 18 | 51
O=C(NCc1ccccc1)Nc1ccc(-c2cccc(-c3nc4cc(C(F)(F)F)ccc4[nH]3)c2)cc1 | 97 | 23 | 56
Cc1[nH]c(C)c(-c2ccc(-c3cccc(C(F)(F)F)c3)nc2)c(=O)c1Br | 97 | 96 | 28
O=C(/C=C/c1ccc(Cl)c(Cl)c1)NCCCCCN1CCCN(C(=O)Nc2ccc(F)c(F)c2)CC1 | 100 | 0 | 26
COc1ccc(-n2nc(C(=O)NCCC3=CCCCC3)c3ccccc3c2=O)cc1 | 94 | 59 | 0
CCCCCCN1CCC(NCc2ccc(OCCN3CCCC3)cc2)CC1.O=C(O)C(F)(F)F | 100 | 93 | 23
COC(=O)c1cccc(CNCc2ccc(-c3cccc(-c4nc5cc(C(F)(F)F)ccc5[nH]4)c3)cc2)c1.O=C(O)C(F)(F)F | 100 | 97 | 5
CN(C)CCN(C)Cc1ccc(-c2ccc(NC(=O)c3ccc(Cl)cc3)cc2)cc1.O=C(O)C(F)(F)F | 91 | 19 | 51
Cn1cncc1CNCc1ccc(-c2cccc(-c3nc4ccccc4[nH]3)c2)cc1.O=C(O)C(F)(F)F | 100 | 92 | 19
CC(=O)c1cccc(NC(=O)N2CCCN(CCCCCNC(=O)/C=C/c3ccc(Cl)c(Cl)c3)CC2)c1 | 93 | 0 | 13

Compound | Inhibition [1] [%] | Inhibition [2] [%] | Inhibition [3] [%]
COc1cc2nc(Nc3ccc4c(cnn4Cc4ccccc4)c3)nc(Nc3ccc4c(cnn4Cc4ccccc4)c3)c2cc1OC | 99 | 100 | 4
COCCn1c(Sc2ncnc3sccc23)nc2ccccc21 | 95 | 72 | 0
CCOC(=O)C(Oc1ccc2ccccc2c1)C(=O)OCC | 98 | 0 | 8
CCCCC(=O)Nc1ccc(Nc2nc(C)cc(N3CCCC3)n2)cc1 | 100 | 67 | 38
COc1ccc(Nc2ncc3c(-c4cccc(NC(=O)Cc5ccc(O)cc5)c4)c[nH]c3n2)cc1OC | 100 | 99 | 48
CCC(C(=O)Nc1ccccc1)n1nc(-c2ccc(C)c(S(=O)(=O)N3CCCCC3)c2)ccc1=O (stereo not drawn) | 85 | 67 | 0
COc1ccc2nccc([C@@H](O)CN3CCC(NCc4ccc5c(c4)NC(=O)C(C)S5)CC3)c2c1.O=C(O)C(=O)O (stereo partly drawn) | 99 | 72 | 7
O=C(N/C=N/c1cc([N+](=O)[O-])c(-c2ccncc2)n1-c1ccccc1)c1cccc(O)c1 | 100 | 56 | 2
COc1c(C2CCN(CCCCNC(=O)c3ccc(-c4ccc(C#N)cc4)cc3)CC2)ccc2c1C(C)(C)CCC2(C)C | 100 | 86 | 98
COc1ccc(NC(=O)N2CCCN(CCCCCNC(=O)/C=C/c3ccc(Cl)cc3)CC2)cc1Cl | 97 | 1 | 15
COc1ccc([N+](=O)[O-])cc1N(Cc1ccccc1-c1ccccc1)S(=O)(=O)c1ccc(C(F)(F)F)cc1 | 96 | 66 | 3
CC(Cc1ccc(OCCN2CCN(c3cccc(C(F)(F)F)c3)CC2)cc1)NCC(O)c1cccc(C(F)(F)F)c1.Cl (stereo not drawn) | 97 | 91 | 11
FC(F)(F)c1ccc2nccc(NCc3ccccc3)c2c1 | 93 | 56 | 18
O=C(/C=C/c1ccc(Cl)c(Cl)c1)NCCCCCN1CCCN(C(=O)Nc2ccc(Cl)c(Cl)c2)CC1 | 100 | 2 | 55
Cl.NOCCCOc1ccccc1 | 100 | 0 | 20
Cc1noc(C)c1-c1cccc(CNCc2cccc(-c3csc(-c4nc5ccccc5[nH]4)c3)c2)c1.O=C(O)C(F)(F)F | 100 | 74 | 32
CC(C)N1CCN(C(CN2CCN(CCCOc3cccc(F)c3)CC2)c2ccc(F)cc2)CC1.Cl (stereo not drawn) | 92 | 38 | 38
N=C(N)NCCCCN(Cc1ccccc1)c1ccccc1 | 100 | 98 | 0
CCc1cn2c3c(cc(C(=O)N[C@@H](Cc4ccccc4)[C@H](O)CNCc4ccc(C)cc4)cc13)N(C)S(=O)(=O)CC2.O=CO | 99 | 98 | 0
